Tgondii IFNg = blocks Toxoplasma gondii growth in the presence of IFN-gamma; activity change, negative = inhibition, % (concentration not given with the values); AID 1259416; 69,000 compounds, 3.8% hits; Toxoplasma gondii growth in IFN-gamma-treated host cells; active compounds read low; in the data active = activity change below about -70%, passing the limit was not always enough;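 also: host cells are HeLa cells infected with Toxoplasma gondii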
Of the large screens only hits and unclear results are named; the others gave an inactive call. Only a selection was taken, and hits are over-represented in it overall.

Cc1nc(CN2C[C@H]3COC[C@@]3(COCC3CC3)C2)cs1	none
CCOC(=O)c1ccc(Nc2nc3nonc3nc2NCc2ccco2)cc1	Tgondii IFNg -102
C=CCn1c(=O)c(-c2nc(-c3ccc(F)c(Br)c3)no2)c(O)c2ccccc21	none
CCOc1cccc(C2c3[nH]c4ccccc4c3CCN2C(=O)c2ccncc2)c1 (stereo not drawn)	Tgondii IFNg -84
Cc1ccc(S(=O)(=O)N2CCCC3(CCCCC3)C2)cc1	Tgondii IFNg -98
CN(C)C(=O)N1CC[C@@H]2C(=O)N(Cc3cccc(F)c3)CCO[C@H]2C1	none
O=c1[nH]nc(C2CCCN(S(=O)(=O)N3CCCC3)C2)n1-c1ccccc1 (stereo not drawn)	none
CC1CCN(S(=O)(=O)c2ccc3c(c2)CCC(=O)N3CC(=O)N(Cc2ccccc2)C(C)C)CC1	Tgondii IFNg -80.8
C[C@@H]1CN([C@H](C)CO)S(=O)(=O)c2ccc(C#Cc3cccc(F)c3)cc2O[C@H]1CN(C)S(=O)(=O)c1cn(C)cn1	none
COc1ccccc1C(=O)Nc1cc2cc(Br)ccc2oc1=O	none
CN1CCN(c2ccc(-c3nc(-c4cccc(C(F)(F)F)c4)no3)cn2)CC1=O	none
Cc1cc(C)c(Cn2nc(C(C)(C)C)cc2C(=O)Nc2ccc3c(c2)OCO3)c(C)c1	Tgondii IFNg -99
Cc1cc(C)nc(Nc2n[nH]c(COc3ccc4ccccc4c3)n2)n1	none
Cc1cccc(-c2nc(Cn3nnc(C(=O)NCc4ccc5c(c4)OCO5)c3C)c(C)o2)c1	Tgondii IFNg -95
Cc1cc(CN2CCCC3(COCCN(C)C3)C2)n(C)n1 (stereo not drawn)	none
Cc1ccccc1-n1nnc(C(=O)N2CCN(S(=O)(=O)N3CCCC3)CC2)c1C	none
C[C@@H]1CN([C@@H](C)CO)S(=O)(=O)c2ccc(-c3ccc(F)cc3)cc2O[C@H]1CN(C)Cc1ccccc1C(=O)O	none
C[N+](C)(CCOc1ccccc1)Cc1ccccc1	none
COc1ccc(-c2nc(C)c(CCNS(=O)(=O)c3cc(Cl)ccc3Cl)s2)cc1	none
Cc1cccc(Nc2nc(C(=O)NCc3cccc(Cl)c3)nc3ccccc23)c1	Tgondii IFNg -96
CCc1nc(OCC(=O)Nc2ccc(Cl)c(C(F)(F)F)c2)c2ccccc2n1	none
CC(=O)NCc1nnn2c1CN(c1ncc(C)cn1)CCC2	none
CC1CCN(S(=O)(=O)c2ccc3c(c2)CCC(=O)N3CC(=O)Nc2cccnc2)CC1	none
CCOc1ccc(CNCc2cccs2)cc1OCC	none
COc1cc2c(cc1-c1nccn1CCN1CCNC1=O)OCCCO2	none
CN(Cc1ccc(OC2CCCC2)cc1)Cc1nnc(-c2ccccc2)o1	none
Cn1c(-c2ccccc2)cnc1SCC(=O)Nc1ccc(Cl)cc1	none
CCN(CC(=O)NCc1ccco1)S(=O)(=O)c1ccccc1	none
CCCCOc1c(C(=O)c2c(F)cc(C)cc2F)cnc2n[nH]cc12	Tgondii IFNg -92
CCOC(=O)c1cccc(NC(=O)c2ccccc2OCC)c1	none
Cc1cccc(-c2nc(Cn3nnc(C(=O)NCc4ccc(C(C)C)cc4)c3C)c(C)o2)c1	Tgondii IFNg -89
CCCc1ccc(C2CC(=O)Nc3cc4c(cc32)OCO4)o1 (stereo not drawn)	Tgondii IFNg -88
CCOc1ncnc2c1CCN(C(=O)NCc1ccccc1)CC2	none
COc1ccc(CNC(=O)CN2C(=O)CCc3cc(S(=O)(=O)N4CCCC4)ccc32)cc1	none
CCOC(=O)c1nc(N(Cc2cccs2)C2CCCC2)c2ccccc2n1	Tgondii IFNg -76
Cc1ccc(C(=O)N2CCC3(CC2)NC(=O)CC3c2cnn(C)c2)o1 (stereo not drawn)	none
CCOC(=O)Nc1ccc2c(c1)NC(=O)CC2c1cc(C(C)C)no1 (stereo not drawn)	none
Cc1oc(-c2ccc(C(=O)NCCc3ccco3)cc2)nc1CN1CCc2ccccc21	none
COc1ccc(C(=O)N2CCC3(CC2)Nc2ccccc2-n2cccc23)cc1OC	none
NNC(=S)Nc1cc(C(F)(F)F)ccc1Cl	none
COc1cc2c(cc1OC)C(c1ccccc1)=NCC2	none
CC1(C)NC(=O)N(CC(=O)Nc2ccc(N3CCCCC3)c(C(F)(F)F)c2)C1=O	none
C[C@@H]1CCCCO[C@H](CN(C)S(=O)(=O)c2ccc(Cl)cc2)[C@H](C)CN([C@@H](C)CO)C(=O)c2cc(NC(=O)Nc3ccc(C(F)(F)F)cc3)ccc2O1	none
Cc1nn(-c2ccccc2)nc1C(=O)Nc1nc(-c2ccc(F)c(F)c2)cs1	none
Cn1cnc(C(=O)N2CCC3(CC2)CC(NS(C)(=O)=O)CCO3)c1 (stereo not drawn)	none
CCOc1ccc(C(=O)Nc2ccc(-c3nc(Cn4nc(C)cc4C)c(C)o3)cc2)cc1	none
Cc1c(Cl)c(C(=O)N2CCC(O)(CN(C)C)C2)nn1C (stereo not drawn)	none
O=C1NC(O)CCN1[C@@H]1O[C@H](CO)[C@@H](O)[C@H]1O (stereo partly drawn)	none
N#CCCn1nc(-c2cccnc2)oc1=O	none
CN(C)C(=O)CN1CCN(Cc2cccc(C(=O)Nc3cnn(C)c3)c2)CC1	none
